# Reference: publication PMC5540273 (PLoS ONE, 2017)
# Where “and” joins values, the source holds several entries; their conditions need not be identical. Equal entries are not always repeated. Where two headings read alike, the source gives them in different places.
# How the values were obtained:
# SgK110 = settings: concentration: 1 μM, replicates: in singlicate; n = 1
# TAK1 = test system: T1, TAK1; settings: concentration: 1 μM, replicates: in singlicate, n = 1
# T1 construct: gene MAP3K7
# TAOK1 = settings: concentration: 1 μM, replicates: in singlicate; n = 1
# TAOK2 = settings: concentration: 1 μM, replicates: in singlicate, n = 1
# TAOK3 = settings: concentration: 1 μM, replicates: in singlicate, n = 1
# TBK1 = settings: concentration: 1 μM, replicates: in singlicate, n = 1
# TEC = settings: concentration: 1 μM, replicates: in singlicate; n = 1
# TESK1 = settings: concentration: 1 μM, replicates: in singlicate, n = 1
# TGFBR1 = settings: concentration: 1 μM, replicates: in singlicate, n = 1
# TGFBR2 = settings: concentration: 1 μM, replicates: in singlicate; n = 1
# TIE1 = settings: concentration: 1 μM, replicates: in singlicate; n = 1
# TIE2 = test system: T2, TIE2; settings: concentration: 1 μM, replicates: in singlicate, n = 1
# T2 construct: gene TEK
# TLK1 = settings: concentration: 1 μM, replicates: in singlicate, n = 1
# TLK2 = settings: concentration: 1 μM, replicates: in singlicate, n = 1
# TNIK = settings: concentration: 1 μM, replicates: in singlicate, n = 1
# TNK1 = settings: concentration: 1 μM, replicates: in singlicate, n = 1
# TNK2 = settings: concentration: 1 μM, replicates: in singlicate; n = 1
# TNNI3K = settings: concentration: 1 μM, replicates: in singlicate, n = 1
# TRKA = test system: T3, TRKA; settings: concentration: 1 μM, replicates: in singlicate, n = 1
# T3 construct: gene NTRK1
# TRKB = settings: concentration: 1 μM, replicates: in singlicate, n = 1
# 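Further: KINOMEscan kinase panel screen.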
structure (smiles),measurement,setting,value
CCC(CC)(CC)n1cnc2c(N)ncnc21 [SKF-97620],%Inh,SgK110,8%
same,%Inh,TAK1,6%
same,%Inh,TAOK1,48%
same,%Inh,TAOK2,2%
same,%Inh,TAOK3,22%
same,%Inh,TBK1,15%
same,%Inh,TEC,35%
same,%Inh,TESK1,0%
same,%Inh,TGFBR1,52%
same,%Inh,TGFBR2,0%
same,%Inh,TIE1,21%
same,%Inh,TIE2,8%
same,%Inh,TLK1,27%
same,%Inh,TLK2,2%
same,%Inh,TNIK,100%
same,%Inh,TNK1,6%
same,%Inh,TNK2,0%
same,%Inh,TNNI3K,0%
same,%Inh,TRKA,41%
same,%Inh,TRKB,26%
CCc1nc(-c2cccc(C)c2)c(-c2ccnc(NC(=O)c3ccccc3)c2)s1,%Inh,SgK110,18%
same,%Inh,TAK1,35%
same,%Inh,TAOK1,0%
same,%Inh,TAOK2,0%
same,%Inh,TAOK3,0%
same,%Inh,TBK1,10%
same,%Inh,TEC,18%
same,%Inh,TESK1,0%
same,%Inh,TGFBR1,32%
same,%Inh,TGFBR2,0%
same,%Inh,TIE1,0%
same,%Inh,TIE2,0%
same,%Inh,TLK1,13%
same,%Inh,TLK2,0%
same,%Inh,TNIK,62%
same,%Inh,TNK1,27%
same,%Inh,TNK2,9%
same,%Inh,TNNI3K,0%
same,%Inh,TRKA,17%
same,%Inh,TRKB,0%
CCCc1ccc(S(=O)(=O)NC2CCN(c3ccnc(Nc4ccc(OC)cc4)n3)C2)cc1 (stereo not drawn) [GSK1379737],%Inh,SgK110,0%
same,%Inh,TAK1,0%
same,%Inh,TAOK1,0%
same,%Inh,TAOK2,0%
same,%Inh,TAOK3,0%
same,%Inh,TBK1,0%
same,%Inh,TEC,0%
same,%Inh,TESK1,36%
same,%Inh,TGFBR1,28%
same,%Inh,TGFBR2,0%
same,%Inh,TIE1,34%
same,%Inh,TIE2,0%
same,%Inh,TLK1,0%
same,%Inh,TLK2,0%
same,%Inh,TNIK,0%
same,%Inh,TNK1,0%
same,%Inh,TNK2,11%
same,%Inh,TNNI3K,6%
same,%Inh,TRKA,0%
same,%Inh,TRKB,23%
Cc1ccc(O)cc1Nc1cc(C(F)(F)F)nc2ccc(-c3ccncc3)cc12 [GW630823],%Inh,SgK110,0%
same,%Inh,TAK1,0%
same,%Inh,TAOK1,0%
same,%Inh,TAOK2,5%
same,%Inh,TAOK3,0%
same,%Inh,TBK1,5%
same,%Inh,TEC,92.1%
same,%Inh,TESK1,6%
same,%Inh,TGFBR1,5%
same,%Inh,TGFBR2,0%
same,%Inh,TIE1,0%
same,%Inh,TIE2,3%
same,%Inh,TLK1,21%
same,%Inh,TLK2,0%
same,%Inh,TNIK,1%
same,%Inh,TNK1,0%
same,%Inh,TNK2,17%
same,%Inh,TNNI3K,14%
same,%Inh,TRKA,0%
same,%Inh,TRKB,0%
COc1ccc(Nc2nccc(N3CCC(NC(=O)Nc4ccc5c(c4)OCO5)C3)n2)cc1 (stereo not drawn) [GSK1379745],%Inh,SgK110,2%
same,%Inh,TAK1,0%
same,%Inh,TAOK1,0%
same,%Inh,TAOK2,0%
same,%Inh,TAOK3,0%
same,%Inh,TBK1,18%
same,%Inh,TEC,9%
same,%Inh,TESK1,12%
same,%Inh,TGFBR1,8%
same,%Inh,TGFBR2,0%
same,%Inh,TIE1,19%
same,%Inh,TIE2,0%
same,%Inh,TLK1,18%
same,%Inh,TLK2,0%
same,%Inh,TNIK,1%
same,%Inh,TNK1,0%
same,%Inh,TNK2,14%
same,%Inh,TNNI3K,11%
same,%Inh,TRKA,64%
same,%Inh,TRKB,41%
Cl.Cn1ccc(-c2cccc(Nc3ccnc4cc(-c5nccs5)ccc34)c2)n1 [GW525701],%Inh,SgK110,19%
same,%Inh,TAK1,0%
same,%Inh,TAOK1,0%
same,%Inh,TAOK2,0%
same,%Inh,TAOK3,0%
same,%Inh,TBK1,17%
same,%Inh,TEC,17%
same,%Inh,TESK1,34%
same,%Inh,TGFBR1,12%
same,%Inh,TGFBR2,0%
same,%Inh,TIE1,0%
same,%Inh,TIE2,0%
same,%Inh,TLK1,13%
same,%Inh,TLK2,3%
same,%Inh,TNIK,50%
same,%Inh,TNK1,0%
same,%Inh,TNK2,33%
same,%Inh,TNNI3K,0%
same,%Inh,TRKA,0%
same,%Inh,TRKB,60%
COc1cc2ncnc(Nc3ccc(OCc4ccccc4Br)c(Cl)c3)c2cc1OC.Cl [GI261590],%Inh,SgK110,0%
same,%Inh,TAK1,0%
same,%Inh,TAOK1,0%
same,%Inh,TAOK2,0%
same,%Inh,TAOK3,0%
same,%Inh,TBK1,10%
same,%Inh,TEC,21%
same,%Inh,TESK1,33%
same,%Inh,TGFBR1,27%
same,%Inh,TGFBR2,0%
same,%Inh,TIE1,0%
same,%Inh,TIE2,3%
same,%Inh,TLK1,0%
same,%Inh,TLK2,0%
same,%Inh,TNIK,0%
same,%Inh,TNK1,0%
same,%Inh,TNK2,24%
same,%Inh,TNNI3K,5%
same,%Inh,TRKA,0%
same,%Inh,TRKB,19%
COc1ccc(NC(=O)c2ccc(-c3cc(-c4nnc(C)o4)ccc3C)cc2)cc1 [GW595885],%Inh,SgK110,13%
same,%Inh,TAK1,0%
same,%Inh,TAOK1,0%
same,%Inh,TAOK2,0%
same,%Inh,TAOK3,0%
same,%Inh,TBK1,0%
same,%Inh,TEC,2%
same,%Inh,TESK1,24%
same,%Inh,TGFBR1,6%
same,%Inh,TGFBR2,0%
same,%Inh,TIE1,14%
same,%Inh,TIE2,0%
same,%Inh,TLK1,0%
same,%Inh,TLK2,0%
same,%Inh,TNIK,0%
same,%Inh,TNK1,0%
same,%Inh,TNK2,21%
same,%Inh,TNNI3K,0%
same,%Inh,TRKA,0%
same,%Inh,TRKB,17%
Fc1ccc(-c2ncn(CCCNCc3ccccc3)c2-c2ccncc2)cc1,%Inh,SgK110,12%
same,%Inh,TAK1,29%
same,%Inh,TAOK1,5%
same,%Inh,TAOK2,0%
same,%Inh,TAOK3,0%
same,%Inh,TBK1,25%
same,%Inh,TEC,8%
same,%Inh,TESK1,6%
same,%Inh,TGFBR1,0%
same,%Inh,TGFBR2,10%
same,%Inh,TIE1,23%
same,%Inh,TIE2,0%
same,%Inh,TLK1,26%
same,%Inh,TLK2,0%
same,%Inh,TNIK,12%
same,%Inh,TNK1,0%
same,%Inh,TNK2,13%
same,%Inh,TNNI3K,0%
same,%Inh,TRKA,38%
same,%Inh,TRKB,3%
Clc1cccc(-c2nc(Nc3ccncc3)c3ccccc3n2)c1 [GW873004],%Inh,SgK110,38%
same,%Inh,TAK1,0%
same,%Inh,TAOK1,0%
same,%Inh,TAOK2,4%
same,%Inh,TAOK3,0%
same,%Inh,TBK1,11%
same,%Inh,TEC,17%
same,%Inh,TESK1,19%
same,%Inh,TGFBR2,17%
same,%Inh,TIE1,0%
same,%Inh,TIE2,48%
same,%Inh,TLK1,0%
same,%Inh,TLK2,0%
same,%Inh,TNIK,0%
same,%Inh,TNK1,59%
same,%Inh,TNK2,40%
same,%Inh,TNNI3K,0%
same,%Inh,TRKA,0%
same,%Inh,TRKB,0%
COc1ccc(-c2nc3n(c2-c2ccncc2)CCC3)cc1 [SKF-104493],%Inh,SgK110,0%
same,%Inh,TAK1; 1 µM,0% and 31%
same,%Inh,TAOK1,0%
same,%Inh,TAOK2; 1 µM,26% and 10%
same,%Inh,TAOK3; 1 µM,5% and 0%
same,%Inh,TBK1; 1 µM,13% and 17%
same,%Inh,TEC,0%
same,%Inh,TESK1; 1 µM,1% and 24%
same,%Inh,TGFBR1; 1 µM,37% and 31%
same,%Inh,TGFBR2,0%
same,%Inh,TIE1,0%
same,%Inh,TIE2; 1 µM,0% and 2%
same,%Inh,TLK1; 1 µM,7% and 0%
same,%Inh,TLK2; 1 µM,0% and 24%
same,%Inh,TNIK; 1 µM,0% and 11%
same,%Inh,TNK1; 1 µM,6% and 0%
same,%Inh,TNK2,0%
same,%Inh,TNNI3K; 1 µM,25% and 6%
same,%Inh,TRKA; 1 µM,0% and 32%
same,%Inh,TRKB; 1 µM,13% and 0%
